# Sampled rows, rich in hits. Any-hit rate of the full collection: about 1.4%.
# PLAP activator: human PLAP activation; purified PLAP enzyme, luminescent substrate read-out; hits give high values; activation fold at 20 µM; actives 1.2% (n = 96,000); AID 696; in the data active = activation fold above about 2
# CatG inh: cathepsin G (human) inhibition. inhibition, % at 5 µM (by protocol). purified enzyme, AMC-tetrapeptide fluorescence, pooled mixtures. actives 0.2% (n = 62,000). AID 581. P08311;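 active = inhibition above 20% in each of the two mixture wells holding the compound; inactive = inhibition of 20% or less in either well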
# FXIIa mix inh: inhibitors of human coagulation factor XIIa, pooled mixtures; actives 0.2% (n = 62,000); inhibition, % at 5 µM; purified FXIIa, fluorogenic substrate
# Target sequence (P00748 20-372 limits assumed): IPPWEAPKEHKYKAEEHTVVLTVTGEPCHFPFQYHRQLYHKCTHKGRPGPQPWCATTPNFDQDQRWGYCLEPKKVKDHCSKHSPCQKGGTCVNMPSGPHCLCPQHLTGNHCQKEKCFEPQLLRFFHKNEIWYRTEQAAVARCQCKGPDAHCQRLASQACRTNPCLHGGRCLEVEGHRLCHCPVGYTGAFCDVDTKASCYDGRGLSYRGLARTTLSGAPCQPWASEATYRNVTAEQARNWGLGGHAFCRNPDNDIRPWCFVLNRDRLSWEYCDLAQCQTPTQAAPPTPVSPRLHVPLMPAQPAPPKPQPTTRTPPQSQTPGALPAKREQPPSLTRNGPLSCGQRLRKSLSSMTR
# Target sequence (P00748 373-615 limits assumed): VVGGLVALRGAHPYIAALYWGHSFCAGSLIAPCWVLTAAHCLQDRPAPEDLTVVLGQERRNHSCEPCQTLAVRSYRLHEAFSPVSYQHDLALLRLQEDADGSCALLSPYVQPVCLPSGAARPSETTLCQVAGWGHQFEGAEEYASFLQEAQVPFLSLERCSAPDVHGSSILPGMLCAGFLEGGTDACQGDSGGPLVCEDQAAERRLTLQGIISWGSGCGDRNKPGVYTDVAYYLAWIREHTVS
# FXIa mix inh: inhibitors of human coagulation factor XIa, pooled mixtures; P03951; purified FXIa, fluorogenic substrate; inhibition, % at 5 µM; actives 0.19% (n = 62,000);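 also: each value is inhibition by a whole ten-compound pool holding the compound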
# HePTP inhibitor: inhibitors of human HePTP phosphatase; P35236; recombinant HePTP phosphatase activity, OD absorbance; inhibition, % at 20 µM; actives 0.64% (n = 110,000); in the data active = inhibition above about 50%
# C1s inh: blocks human complement C1s protease activity | P09871 | purified C1s, fluorogenic AMC substrate, pooled mixtures | mean inhibition % of two 10-compound mixtures (hits give high values), % at 5 µM (by protocol) | actives 0.16% (n = 62,000);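 active = inhibition above 20% in each of the two 10-compound mixture wells holding the compound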
# Hits are given with their value; 0 = inactive; - = no result shown. Rule as the data show it, unless noted: active = inhibition above about 20% (passing the limit was not always enough); inactive = the rest.
SMILES,PLAP activator,CatG inh,FXIIa mix inh,FXIa mix inh,HePTP inhibitor,C1s inh
COC(=O)c1sc(NC(=O)COc2ccc3ccccc3c2)c(C(N)=O)c1C,-,-,-,-,0,-
Cc1cccc(CN2CCN(C(=O)c3cccs3)CC2)c1,-,-,-,-,0,-
CC1CCN(C(=O)CCNC(=O)Cn2cnc3sc4c(c3c2=O)CCCC4)CC1,2.1,-,-,-,-,-
CCN(C(=O)CSc1nnc(Cc2cccc3ccccc23)n1N)C1CCS(=O)(=O)C1 (centres undefined),0,-,-,-,-,-
Cc1cc(Br)c(Nc2nc(NN)nc(N3CCOCC3)n2)cc1Cl,-,-,-,-,0,-
COc1ccc(OCCCCNC(C)(C)C)cc1,-,-,-,-,0,-
Cc1nn2c3ccccc3nc2n1CCN1CCOCC1,-,-,-,-,0,-
O=C(NNC(=O)C1CCCCC1)c1ccccc1Cl,-,-,-,-,0,-
O=c1oc2cc(O)c([N+](=O)[O-])cc2cc1-c1csc(-c2cc3ccccc3oc2=O)n1,-,-,-,-,84,-
CCOc1cc2c(cc1OCC)C(c1ccc(O)c(OC)c1)NCC2 (centres undefined),-,0,0,0,0,0
O=C(Nc1ccc(-c2nc3ccccc3[nH]2)cc1)C1CCCO1 (centres undefined),0,0,0,0,0,0
COc1ccc(C2CC(c3ccccc3)=CC(O)(C(C)(C)C)C2C(=O)C(C)(C)C)cc1 (centres undefined),-,-,-,-,0,-
O=C(O)c1cc(-c2ccc(/C=C/c3cc(C(F)(F)F)[nH]c(=O)n3)o2)ccc1Cl,-,-,-,-,65,-
Cc1ccc(NC(=O)c2c(-c3ccccc3)noc2C)cc1C,-,-,-,-,104,-
Clc1cccc(Cl)c1COc1ccccn1,0,0,30.0,0,0,0
O=C(NC(CSCc1ccccc1)C(=O)N/N=C/c1ccc(O)cc1O)c1ccc([N+](=O)[O-])cc1 (centres undefined),2.7,-,-,-,-,-
N#C/C(=C(/O)c1ccc(Cl)cc1Cl)c1nc2ccccc2[nH]1,-,-,-,-,0,-
CCc1ccc(C(=O)CC2(O)C(=O)N(CN3CCOCC3)c3ccccc32)cc1 (centres undefined),0,0,0,0,0,0
COC(=O)c1ccc(C(=O)OC)c(NC(=O)/C=C/c2ccc(F)cc2)c1,-,-,-,-,0,-
Nn1c(Cc2cccc3ccccc23)nnc1SCC(=O)NC1CCS(=O)(=O)C1 (centres undefined),2,0,0,0,0,0
Cc1c(C(=O)Nc2ccc(Cl)cc2Cl)cccc1[N+](=O)[O-],-,-,-,-,0,-
COc1ccc(C2(O)CCN(CCCCOc3ccccc3)CC2)cc1,2.1,0,0,0,0,0
O=C(Nc1ccc2c(c1)OCO2)c1ccc2nc[nH]c2c1,2,-,-,-,-,-
O=c1c2ccccc2nc(CSc2ncnc3nc[nH]c23)n1-c1cccc(C(F)(F)F)c1,2.1,-,-,-,-,-
CCn1c(C)nc2cc(C(=O)OC(C(F)(F)C(F)F)C(F)(F)C(F)F)ccc21,0,0,0,0,0,0
SMILES,PLAP activator,CatG inh,FXIIa mix inh,FXIa mix inh,HePTP inhibitor,C1s inh
CC(C)C(=O)Nc1ccc2oc(-c3ccc(Cl)cc3)nc2c1,-,-,-,-,0,-
CC(C)Oc1ccccc1NC(=O)c1ccccc1SCc1ccc(F)cc1,-,-,-,-,91.6,-
O=C(NC(=S)NNC(=O)c1cccs1)c1ccco1,2.2,-,-,-,-,-
COc1ccc(N(C(=O)Cn2nnc(-c3ccc(Cl)cc3)n2)C(C(=O)NCC2CCCO2)c2ccc(C)cc2)cc1 (centres undefined),0,-,-,-,-,-
COC(=O)c1c(NC(=O)COc2ccc(C)cc2C)sc2c1CCC(C)C2 (centres undefined),-,-,-,-,0,-
COc1ccc(F)cc1CN1CCN(c2cc(C)nc3c4c(C)cc(C)nc4nn23)CC1,0,0,0,0,0,0
O=C(NNC(=O)C1CCCO1)c1ccccc1Cl (centres undefined),2,-,-,-,-,-
O=C(/C=C/c1cccc([N+](=O)[O-])c1)Nc1ccc2nn(-c3ccccc3)nc2c1,-,-,-,-,102,-
N=c1n(CCN2CCCCC2)c2ccccc2n1CC(O)c1ccc(Cl)c(Cl)c1 (centres undefined),2.1,-,-,-,-,-
CC(=O)NC(c1ccc2c(c1)OCO2)c1ccc2cccnc2c1O (centres undefined),-,-,-,-,0,-
C(=C\c1ccccc1)/C=N/Nc1nnc2c(n1)[nH]c1ccccc12,-,-,-,-,0,-
COc1ccc(N/C=C(/C2=CC(=O)C=CC2=O)[N+](=O)[O-])cc1,-,-,-,-,58,-
Cc1ccc(O)c(NC(=O)c2ccc(-c3ccccc3)cc2)c1,-,-,-,-,0,-
O=C1NN(c2ccc(Cl)cc2)C(=O)/C1=C\c1ccc(-c2cccc(C(=O)O)c2)o1,-,-,-,-,102.9,-
COC(=O)c1ccccc1NC(=O)CN(c1ccc(OC)cc1)S(=O)(=O)c1ccc(C)cc1,-,-,-,-,50,-
CCOC(=O)C1=C(C)NC2=C(C(=O)CCC2)C1c1ccc(OCc2cccc(F)c2)c([N+](=O)[O-])c1 (centres undefined),-,-,-,-,0,-
CCOC(=O)C(=CNc1ccc([N+](=O)[O-])cc1)C(=O)OCC,-,-,-,-,0,-
Cc1cc(N2CCOCC2)c2c(N)c(Br)cc(C)c2n1,2,0,0,0,0,0
Cc1ccc(-n2c(Cc3ccccc3)nnc2SCC(=O)NNC(=O)Cc2ccccc2)cc1,2.8,-,-,-,-,-
O=C1NC(=S)N(c2cccc(Cl)c2)C(=O)/C1=C\c1ccc(N2CCCC2)cc1,-,-,-,-,0,-
CC(=O)Nc1ccc(N/C=C/C(=O)c2ccco2)cc1,0,0,0,0,0,0
COc1ccc(/C=C/C(=O)Nc2cc3nn(-c4ccc(C)cc4)nc3cc2C)cc1,-,-,-,-,0,-
COc1cccc(C2C(C(=O)OCCc3ccccc3)=C(C)NC3=C2C(=O)CC(C)(C)C3)c1 (centres undefined),-,-,-,-,0,-
CC(=O)Nc1ccc(N/C=C/C(=O)C(C)(C)C)cc1,0,0,0,21,0,0
COC(=O)c1c(NC(=O)C2C3C=CC(C3)C2C(=O)O)sc2c1CCC2 (centres undefined),-,-,-,-,0,-
SMILES,PLAP activator,CatG inh,FXIIa mix inh,FXIa mix inh,HePTP inhibitor,C1s inh
Cc1ccccc1CC1S/C(=N\N=C\c2ccco2)NC1=O (centres undefined),-,-,-,-,0,-
O=C(Nc1nc2ccc3ccccc3c2s1)c1cccc(Br)c1,-,-,-,-,0,-
CCn1c(C)nc2cc(C(=O)NNS(=O)(=O)c3c(C)c(C)cc(C)c3C)ccc21,2,-,-,-,-,-
Cc1ccc(OCCc2c(C)n[nH]c2C)c(Cl)c1,-,-,-,-,104.7,-
COc1cc([N+](=O)[O-])ccc1-c1ccc(/C=C2/C(=N)N3N=C(C(C)C)SC3=NC2=O)o1,-,-,-,-,0,-
COC(=O)CCN1C(=O)/C(=C\c2ccc(F)cc2)SC1=S,-,-,-,-,0,-
CC1(C)NC(=O)N(CC(O)COC2CCCCC2)C1=O (centres undefined),0,0,20.1,0,0,0
CC(C)(C)NCCCCOc1ccc(F)cc1,0,0,26,0,0,0
O=C(Nc1nc2ccc3ccccc3c2s1)c1ccc(C(=O)c2ccccc2)cc1,-,-,-,-,103.6,-
COc1ccc(Cn2nnnc2C(c2ccccc2)N2CCN(C3CCCC3)CC2)cc1 (centres undefined),2,0,0,0,0,0
O=C1NN(c2ccc(F)c(Cl)c2)C(=O)/C1=C\c1ccc(-c2cccc(C(=O)O)c2)o1,-,-,-,-,0,-
COc1cc(/C=N/Nc2nc3ccccc3o2)cc(OC)c1O,2.3,-,-,-,-,-
O=C(Nc1ccc2oc(-c3ccncc3)nc2c1)c1ccccn1,-,-,-,-,0,-
O=C(Nc1nc2ccccc2[nH]1)C1CCCO1 (centres undefined),2.5,0,0,0,0,0
CCOc1ccc(NC(=O)C2=C(C)NC(=O)NC2c2ccc(C)cc2)cc1 (centres undefined),-,-,-,-,0,-
